This note sets out measurements from PubChem BioAssay (EPA / NIEHS).

Each structure is given as a SMILES string. Records with an inconclusive call do not appear. Active and inactive are the calls of the source. Rule for the calls: active = hit-call score of the fitted dose curve at least 0.9, where 1 is the maximum; inconclusive = response in the unintended direction; inactive = score below 0.9.

Chain of rat Monoamine Oxidase, MAO-B, Central (MAOBC), Maob (gene 25750) (P19643 whole entry, looked up): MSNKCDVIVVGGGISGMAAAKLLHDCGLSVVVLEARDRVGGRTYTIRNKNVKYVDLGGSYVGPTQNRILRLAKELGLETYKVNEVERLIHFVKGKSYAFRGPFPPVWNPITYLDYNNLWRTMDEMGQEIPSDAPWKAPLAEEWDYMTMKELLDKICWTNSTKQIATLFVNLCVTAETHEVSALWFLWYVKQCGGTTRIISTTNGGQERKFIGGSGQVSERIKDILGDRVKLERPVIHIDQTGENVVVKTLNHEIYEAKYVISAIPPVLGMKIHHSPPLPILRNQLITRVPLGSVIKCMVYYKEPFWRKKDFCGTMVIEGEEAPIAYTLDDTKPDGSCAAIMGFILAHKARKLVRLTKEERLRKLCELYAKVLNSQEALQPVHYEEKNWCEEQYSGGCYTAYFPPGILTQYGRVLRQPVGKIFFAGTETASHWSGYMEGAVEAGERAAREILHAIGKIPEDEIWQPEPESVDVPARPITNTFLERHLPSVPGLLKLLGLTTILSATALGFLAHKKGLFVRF
Chain of rat Constitutive Nitric Oxide Synthase (CNOS), Nos1 (gene 24598) (P29476 whole entry, looked up): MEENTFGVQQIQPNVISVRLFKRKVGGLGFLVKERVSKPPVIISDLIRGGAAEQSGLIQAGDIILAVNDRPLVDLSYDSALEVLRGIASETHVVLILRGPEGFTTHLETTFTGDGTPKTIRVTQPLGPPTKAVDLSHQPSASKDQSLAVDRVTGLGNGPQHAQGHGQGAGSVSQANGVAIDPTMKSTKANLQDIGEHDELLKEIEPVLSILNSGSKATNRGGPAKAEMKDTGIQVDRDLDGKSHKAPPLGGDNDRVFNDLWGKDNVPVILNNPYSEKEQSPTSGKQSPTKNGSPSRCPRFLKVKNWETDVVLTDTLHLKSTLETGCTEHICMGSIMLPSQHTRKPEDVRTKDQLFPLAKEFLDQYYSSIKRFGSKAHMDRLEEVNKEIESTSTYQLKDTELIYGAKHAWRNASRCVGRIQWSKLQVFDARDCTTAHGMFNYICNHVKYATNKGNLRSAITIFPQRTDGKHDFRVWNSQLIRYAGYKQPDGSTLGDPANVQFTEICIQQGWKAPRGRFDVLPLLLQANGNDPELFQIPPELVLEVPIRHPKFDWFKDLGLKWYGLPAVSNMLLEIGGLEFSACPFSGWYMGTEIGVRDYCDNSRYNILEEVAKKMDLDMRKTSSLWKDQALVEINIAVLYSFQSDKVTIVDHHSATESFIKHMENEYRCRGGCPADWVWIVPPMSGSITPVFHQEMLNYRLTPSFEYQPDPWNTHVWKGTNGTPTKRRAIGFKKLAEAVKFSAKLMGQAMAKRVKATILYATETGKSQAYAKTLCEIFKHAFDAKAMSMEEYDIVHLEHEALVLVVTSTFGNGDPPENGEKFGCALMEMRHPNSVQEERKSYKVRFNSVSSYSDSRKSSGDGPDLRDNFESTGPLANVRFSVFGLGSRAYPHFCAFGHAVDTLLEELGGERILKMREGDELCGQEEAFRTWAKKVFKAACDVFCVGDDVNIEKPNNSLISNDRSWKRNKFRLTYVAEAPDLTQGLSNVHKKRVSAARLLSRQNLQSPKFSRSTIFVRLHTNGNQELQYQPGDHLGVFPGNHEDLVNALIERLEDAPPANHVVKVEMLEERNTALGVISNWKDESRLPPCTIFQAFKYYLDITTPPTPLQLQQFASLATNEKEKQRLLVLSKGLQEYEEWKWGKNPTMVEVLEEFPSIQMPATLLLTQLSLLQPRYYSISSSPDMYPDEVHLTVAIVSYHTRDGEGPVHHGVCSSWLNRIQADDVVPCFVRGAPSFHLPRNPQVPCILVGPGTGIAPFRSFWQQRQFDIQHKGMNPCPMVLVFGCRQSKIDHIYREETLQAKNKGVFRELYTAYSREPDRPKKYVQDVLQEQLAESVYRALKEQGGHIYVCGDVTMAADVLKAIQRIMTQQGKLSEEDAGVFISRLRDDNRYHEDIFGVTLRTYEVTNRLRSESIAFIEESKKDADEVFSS
Chain of rat Acetylcholinesterase (AChE), Ache (gene 83817) (P37136 whole entry, looked up): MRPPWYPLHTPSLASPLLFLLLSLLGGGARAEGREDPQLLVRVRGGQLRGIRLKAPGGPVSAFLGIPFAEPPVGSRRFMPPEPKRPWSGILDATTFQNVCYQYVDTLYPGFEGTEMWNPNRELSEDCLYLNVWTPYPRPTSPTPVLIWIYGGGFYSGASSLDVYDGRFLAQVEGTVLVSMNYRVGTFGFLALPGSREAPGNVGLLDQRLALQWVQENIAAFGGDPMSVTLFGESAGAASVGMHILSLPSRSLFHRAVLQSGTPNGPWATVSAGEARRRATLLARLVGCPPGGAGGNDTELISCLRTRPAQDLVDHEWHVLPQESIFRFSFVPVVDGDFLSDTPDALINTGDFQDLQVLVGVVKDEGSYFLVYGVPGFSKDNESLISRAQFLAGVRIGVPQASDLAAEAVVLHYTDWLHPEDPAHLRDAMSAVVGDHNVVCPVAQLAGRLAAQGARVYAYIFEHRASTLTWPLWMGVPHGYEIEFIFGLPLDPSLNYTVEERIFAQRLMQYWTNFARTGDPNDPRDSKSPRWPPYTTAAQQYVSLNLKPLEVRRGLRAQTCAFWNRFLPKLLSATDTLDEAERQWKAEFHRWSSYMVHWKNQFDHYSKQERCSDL

In the first experiment the target is sheep Cyclooxygenase-2 (Cox2), PTGS2 (gene 443460) (UniProt P79208). Briefly: NVS_ENZ_oCOX2: NovaScreen (NVS) Enzymatic Assay for sheep Cyclooxygenase-2 (Cox2) (AID 2283231). The procedure: NVS_ENZ_oCOX2 is a biochemical, single-readout assay that uses extracted gene-proteins from Ovine placenta in a tissue-based cell-free assay. Measurements were taken 0.66 hour after chemical dosing in a 96-well plate.NVS_ENZ_oCOX2 is one of one assay component(s) measured or calculated from the NVS_ENZ_oCOX2 assay. It is designed to make measurements of enzyme activity, a form of enzyme reporter, as detected with absorbance signals by Colorimetric technology.Data from the assay component NVS_ENZ_oCOX2 was analyzed into 1 assay endpoint. This assay endpoint, NVS_ENZ_oCOX2, was analyzed in the positive analysis fitting direction relative to DMSO as the negative control and baseline of activity. Using a type of enzyme reporter, loss-of-signal activity can be used to understand changes in the enzymatic activity as they relate to the gene PTGS2. Furthermore, this assay endpoint can be referred to as a primary readout, because this assay has produced multiple assay endpoints where this one serves a enzymatic activity function. To generalize the intended target to other relatable targets, this assay endpoint is annotated to the oxidoreductase intended target family, where the subfamily is cyclooxygenase.
Chain of sheep Cyclooxygenase-2 (Cox2), PTGS2 (gene 443460) (P79208 whole entry, looked up): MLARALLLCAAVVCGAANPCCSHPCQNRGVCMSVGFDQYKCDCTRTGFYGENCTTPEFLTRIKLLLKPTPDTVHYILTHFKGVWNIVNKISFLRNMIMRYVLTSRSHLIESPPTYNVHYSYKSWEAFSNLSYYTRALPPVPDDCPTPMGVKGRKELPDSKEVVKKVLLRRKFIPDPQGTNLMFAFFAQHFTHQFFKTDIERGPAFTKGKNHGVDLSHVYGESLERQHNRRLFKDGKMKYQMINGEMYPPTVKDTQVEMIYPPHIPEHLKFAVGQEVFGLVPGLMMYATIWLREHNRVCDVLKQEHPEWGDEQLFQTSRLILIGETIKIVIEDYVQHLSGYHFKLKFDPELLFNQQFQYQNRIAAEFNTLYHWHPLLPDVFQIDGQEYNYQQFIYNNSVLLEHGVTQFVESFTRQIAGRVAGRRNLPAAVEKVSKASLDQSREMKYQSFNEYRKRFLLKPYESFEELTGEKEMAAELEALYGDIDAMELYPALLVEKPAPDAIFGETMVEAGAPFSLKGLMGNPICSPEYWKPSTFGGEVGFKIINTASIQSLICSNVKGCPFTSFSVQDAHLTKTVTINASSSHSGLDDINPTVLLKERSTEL
Binding assays used specific radioligands (tritiated, iodinated) with non-radioactive competitive displacement ligands in agonist or antagonist protocols (as indicated) and various reference compounds and inhibitors to titrate specific binding to receptors and transporters. Most enzyme assays (CYPs, kinases, phosphatases, proteases, HDACs) used recombinant protein and specific substrates (fluorescence mostly, some colorimetric and radioactive) and inhibitors, followed by a biochemical separation of substrate and product. All assays for the biochemical HTS were initially run in duplicate at a single concentration (10 uM for CYP450 assays and 25 uM for all others). Assay-chemical combinations meeting a pre-defined threshold (e.g., 30% inhibition and other criteria defined below) were then run in singleton concentration-response format with maximum concentration of 20 uM for CYPs and 50 uM for all others. Each assay was run with positive and negative controls, and concurrent controls on every plate. The follow-up (secondary) screen tested active chemical-pairs in concentration series, as well as a few additional assays not tested in the primary screen, some selected negative inactives, and several cases re-run in the concentration series for confirmatory purposes.
What is called AC50 is the midpoint of the concentration-response curve, whichever way the signal moves. Turning to `CN(C)[C@@H]1C(=O)C(C(N)=O)=C(O)[C@@]2(O)C(=O)C3=C(O)c4c(O)cccc4[C@@](C)(O)[C@H]3C[C@@H]12`, the half-maximal activity concentration (AC50) was 11.4 µM (active).

`CC(O)CCO` (stereo not given): the result was inactive.

In the case of `CN(C)c1ccccc1`, the compound was classed as inactive.

With `O=P(OCCCl)(OCCCl)OCCCl`, the outcome was inactive.

Turning to `Cc1ccc([N+](=O)[O-])cc1`, the compound was called inactive.

With `CC(C)(C)OOC(=O)c1ccccc1`, the compound was called inactive.

Another experiment has as its target rat Acetylcholinesterase (AChE), Ache (gene 83817) (UniProt P37136). Briefly: NVS_ENZ_rAChE: NovaScreen (NVS) Enzymatic Assay for rat Acetylcholinesterase (AChE) (AID 2283233). A digest of the protocol:
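Rat brain membrane acetylcholinesterase activity measured colorimetrically 0.33 h after compound addition, loss of signal relative to DMSO. Primary screen in duplicate at 25 uM; actives re-run as concentration-response with 50 uM top concentration.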
On to `Cc1cccc(N)c1N`, for which the compound was classed as inactive.

Turning to `O=[N+]([O-])C(Br)(CO)CO`, the AC50 is 35.2 µM (active).

Take `CCCCCCCCOC(=O)c1ccc(C(=O)OCCCCCCCC)c(C(=O)OCCCCCCCC)c1`: the compound was called inactive.

For the compound `CNC(=O)Oc1cccc2c1OC(C)(C)C2`, the AC50 was 0.464 µM (active).

Regarding `COP(=S)(OC)SCN1C(=O)c2ccccc2C1=O`, the call was inactive.

For a further experiment, the target named is rat Catechol-O-Methyl Transferase (COMT), Comt (gene 24267) (UniProt P22734). The experiment in a line: NVS_ENZ_rCOMT: NovaScreen (NVS) Enzymatic Assay for rat Catechol-O-Methyl Transferase (COMT) (AID 2283235). A digest of the protocol: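 Cell-free enzyme activity with protein extracted from rat dorsal striatum, measured by HPLC with absorbance detection. Compounds screened at 25 uM in duplicate; actives then run in concentration-response up to 50 uM, loss of signal versus DMSO.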
Chain of rat Catechol-O-Methyl Transferase (COMT), Comt (gene 24267) (P22734 whole entry, looked up): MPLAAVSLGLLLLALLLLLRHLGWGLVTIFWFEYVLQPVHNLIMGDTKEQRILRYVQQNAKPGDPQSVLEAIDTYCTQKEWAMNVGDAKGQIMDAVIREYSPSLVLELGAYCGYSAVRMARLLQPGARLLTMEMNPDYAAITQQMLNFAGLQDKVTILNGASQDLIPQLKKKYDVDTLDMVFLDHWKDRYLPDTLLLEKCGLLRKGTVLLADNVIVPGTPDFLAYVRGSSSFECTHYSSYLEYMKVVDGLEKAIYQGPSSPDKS
For the compound `CN(C)[C@@H]1C(=O)C(C(N)=O)=C(O)[C@@]2(O)C(=O)C3=C(O)c4c(O)cccc4[C@@](C)(O)[C@H]3C[C@@H]12`, the AC50 was 2.73 µM (active).

Regarding `CCCCCCCCCCCCCN1CC(C)OC(C)C1` (stereo not given), the AC50 is 20.8 µM (active).

`Cc1cc(N=Nc2ccccc2C)ccc1N`: the concentration at half-maximal activity (AC50) is 0.643 µM (active).

For the next experiment, the target named is rat Constitutive Nitric Oxide Synthase (CNOS), Nos1 (gene 24598) (UniProt P29476). Briefly: NVS_ENZ_rCNOS: NovaScreen (NVS) Enzymatic Assay for rat Constitutive Nitric Oxide Synthase (CNOS) (AID 2283236). In a few lines:
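Enzyme activity in rat brain membrane preparation, read 1 h after dosing by filter-based radiometric scintillation counting. Primary screen in duplicate at 25 uM; actives (e.g., ≥30% inhibition) then run in concentration-response up to 50 uM.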
As for `CCCCOC(=O)c1ccccc1C(=O)OCc1ccccc1`, the call was inactive.

Consider `COP(=S)(OC)SCN1C(=O)c2ccccc2C1=O`, for which the AC50 was 3.44 µM (active).

For `C=CCc1ccc2c(c1)OCO2`, the call was inactive.

The next experiment has as its system rat Monoamine Oxidase, MAO-A, Peripheral (MAOAP), gene 29253. Briefly: NVS_ENZ_rMAOAP: NovaScreen (NVS) Enzymatic Assay for rat Monoamine Oxidase, MAO-A, Peripheral (MAOAP) (AID 2283237). A digest of the protocol:
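Rat liver mitochondrial membranes served as the MAO-A source, with enzyme activity measured by radiometric scintillation counting 1.17 hours after dosing. Loss of signal was fitted against DMSO; primary screen used 25 uM in duplicate, follow-up used concentration series.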
Take `CCN(CC)CCO`: the call was inactive.

Turning to `[Cl-].[Cl-].[Hg+2]`, the AC50 was 3.19 µM (active).

With `CCOc1cccc(C2(N3CCN(c4ccccc4)CC3)CCC(C)CC2)c1` (stereo not given), the AC50 was 13.7 µM (active).

`CC(C)(C)OOC(C)(C)CCC(C)(C)OOC(C)(C)C`: the compound was called inactive.

The next experiment concerns the target rat Monoamine Oxidase, MAO-B, Central (MAOBC), Maob (gene 25750) (UniProt P19643). Briefly: NVS_ENZ_rMAOBC: NovaScreen (NVS) Enzymatic Assay for rat Monoamine Oxidase, MAO-B, Central (MAOBC) (AID 2283238). In a few lines: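 Rat brain tissue extract served as the cell-free MAO-B source; enzyme activity was read by scintillation counting 1.17 hours after compound addition. Loss of signal versus DMSO baseline was fitted; primary single-concentration screen at 25 uM, follow-up concentration-response up to 50 uM.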
As to `O=[N+]([O-])C(Br)(CO)CO`, the AC50 is 35.6 µM (active).

As to `CN(C)[C@@H]1C(=O)C(C(N)=O)=C(O)[C@@]2(O)C(=O)C3=C(O)c4c(O)cccc4[C@@](C)(O)[C@H]3C[C@@H]12`, the compound was called inactive.

`Cc1cc(N=Nc2ccccc2C)ccc1N`: the AC50 is 25 µM (active).

For `COP(=S)(OC)SCN1C(=O)c2ccccc2C1=O`, the outcome was inactive.

Regarding `CC(C)(C)OOC(=O)c1ccccc1`, the compound was called inactive.

For another experiment, the target named is sheep Cyclooxygenase-1 (Cox1), PTGS1 (gene 443551) (UniProt P05979). The experiment in a line: NVS_ENZ_oCOX1: NovaScreen (NVS) Enzymatic Assay for sheep Cyclooxygenase-1 (Cox1) (AID 2283239).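 Note: actives reduce cyclooxygenase activity so potencies are for inhibitors.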 In a few lines: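 Absorbance read-out of cyclooxygenase activity in a cell-free preparation from sheep seminal vesicles, taken 0.66 hour after dosing. Initial testing was in duplicate at 25 uM, and confirmatory testing was run in concentration series.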
Chain of sheep Cyclooxygenase-1 (Cox1), PTGS1 (gene 443551) (P05979 whole entry, looked up): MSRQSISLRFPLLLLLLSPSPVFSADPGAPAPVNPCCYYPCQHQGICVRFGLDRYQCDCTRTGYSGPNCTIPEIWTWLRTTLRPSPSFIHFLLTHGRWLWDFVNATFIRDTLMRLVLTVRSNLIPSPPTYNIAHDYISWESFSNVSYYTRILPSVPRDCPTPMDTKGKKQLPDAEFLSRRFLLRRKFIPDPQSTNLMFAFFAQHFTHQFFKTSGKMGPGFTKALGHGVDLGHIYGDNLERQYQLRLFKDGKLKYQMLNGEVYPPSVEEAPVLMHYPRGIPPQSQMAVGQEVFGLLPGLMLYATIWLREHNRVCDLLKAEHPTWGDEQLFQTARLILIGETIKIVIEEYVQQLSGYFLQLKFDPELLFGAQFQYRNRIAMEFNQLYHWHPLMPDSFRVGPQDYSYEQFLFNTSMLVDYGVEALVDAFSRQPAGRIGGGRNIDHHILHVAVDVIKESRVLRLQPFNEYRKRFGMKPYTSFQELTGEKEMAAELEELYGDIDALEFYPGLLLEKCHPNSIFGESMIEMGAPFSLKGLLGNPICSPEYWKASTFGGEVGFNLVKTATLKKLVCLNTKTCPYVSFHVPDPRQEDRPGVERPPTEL
As for `Cc1cccc(N)c1N`, the result was inactive.

For the compound `c1ccc(NNc2ccccc2)cc1`, the AC50 is 2.46 µM (active).

For the compound `Clc1ccccc1Cl`, the result was inactive.

As for `c1ccc2c(c1)-c1cccc3cccc-2c13`, the call was inactive.

On to `CN(C)[C@@H]1C(=O)C(C(N)=O)=C(O)[C@@]2(O)C(=O)C3=C(O)c4c(O)cccc4[C@@](C)(O)[C@H]3C[C@@H]12`, for which the call was inactive.

In the case of `Nc1ccc(Cl)cc1N`, the AC50 was 4.69 µM (active).

Take `[Cl-].[Cl-].[Hg+2]`: the AC50 is 2.97 µM (active).

On to `C1=Cc2cccc3cccc1c23`, for which the half-maximal activity concentration (AC50) was 15.7 µM (active).

Regarding `Cc1cc(N=Nc2ccccc2C)ccc1N`, the AC50 is 11.8 µM (active).
